The values below come from PubChem BioAssay (Tox21).

“And” between values parts separate entries of the source, which are not always exact repeats. Identical values can stand only once. Results filed as inconclusive are left out. A call without a number means that no potency is given here. More than one record can exist for a structure, and the calls need not agree. The source made the active and inactive calls. Calls follow the shape of the dose curve; as a rule, active = well fitted inhibition curve with a large enough effect in the repeat runs; inconclusive = weak or mixed curves; inactive = no such curve, though single readings can be large or run the other way.
Potency is read from the fitted curve at half-maximal effect.

Cytochrome P450 2C9 (Homo sapiens), sequence (P11712 whole entry, looked up): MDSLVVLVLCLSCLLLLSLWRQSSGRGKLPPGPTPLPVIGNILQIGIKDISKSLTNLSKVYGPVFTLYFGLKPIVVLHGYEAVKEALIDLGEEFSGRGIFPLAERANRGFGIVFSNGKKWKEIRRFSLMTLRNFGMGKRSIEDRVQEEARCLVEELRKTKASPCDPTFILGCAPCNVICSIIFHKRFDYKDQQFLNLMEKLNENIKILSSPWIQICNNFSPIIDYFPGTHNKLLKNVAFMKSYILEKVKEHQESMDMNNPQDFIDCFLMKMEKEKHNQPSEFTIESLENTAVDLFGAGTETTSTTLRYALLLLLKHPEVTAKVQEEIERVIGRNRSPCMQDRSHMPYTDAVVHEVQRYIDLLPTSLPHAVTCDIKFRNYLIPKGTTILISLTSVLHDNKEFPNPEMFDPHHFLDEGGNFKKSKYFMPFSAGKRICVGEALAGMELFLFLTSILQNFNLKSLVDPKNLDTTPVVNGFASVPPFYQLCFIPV

This assay addresses Cytochrome P450 2C9 (Homo sapiens) (UniProt P11712). Kind of assay: Cytochrome P450 Family 2 Subfamily C Member 9 (CYP2C9) small molecule antagonists: luciferase reporter qHTS assay (AID 1671198). Also: nearly all actives have a fitted effect of over 50% in size. To be noted: P450-Glo CYP2C9 enzyme assay, luciferin luminescence; series mostly up to 115 µM. The method, boiled down: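 Enzyme-substrate mix preincubated with compound 10 min at room temperature; reaction started with NADPH regeneration solution, 1 h 37C. Luminescent luciferin product read after 20 min detection reagent.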
A general note: Reporter assays use an easily measured gene product as a stand-in for the process of interest.
`O=C(O)C(=O)O`: the Potency result is “inactive”. The same measure for `Cc1cn([C@H]2C[C@H](N=[N+]=[N-])[C@@H](CO)O2)c(=O)[nH]c1=O`: 63.3 µM (active) and inactive; for `CC1(C)[C@@H]2CC[C@@]1(C)C(=O)C2`: “inactive”; for `Nc1ccc(C(=O)O)cc1`: “inactive”.

Consider `CC(=O)OCC(COC(C)=O)OC(C)=O`, for which the Potency result was “inactive”. For `Cc1ccccc1C(OCCN(C)C)c1ccccc1` (stereo not drawn), the Potency entry is “inactive”.

As for `C/C=C/c1ccc(OC)cc1`, the Potency result was “inactive and 13.8 µM (active)”. For the molecule `CC(C)[C@@H]1CC[C@@H](C)C[C@H]1O`, the Potency result is “inactive”. The same measure for `CCCC(CCC)C(=O)O`: 79.6 µM (active) and inactive; for `NNC(=O)c1ccncc1`: 35.7 µM (active) and 13.3 µM (active). As to `CCCCCCCCCCCCCCCC(=O)O`, the Potency entry was “inactive”. For `CCCCC(CC)COC(=O)/C=C/c1ccc(OC)cc1` (stereo not drawn), the Potency is 19.9 µM (active) and 12.6 µM (active) and 11 µM (active). Take `NC(=O)c1ccccc1O`: the Potency result was “inactive”.
